{"source": "PubChem BioAssay AID686970", "about": "(National Center for Advancing Translational Sciences (NCATS), 2013)", "note": "In all, about 360,000 compounds went through this assay and about 6,000 (1.7%) were called active. Where a call stands in place of a potency, no number is given. About 8% were inconclusive and are not listed. The full list was thinned out, with actives kept by preference. A number with no mark means an inactive call. Calls come from the whole dose curve; as a rule, active = well fitted cell-killing curve with a large enough effect; inconclusive = small, poorly fitted or top-dose-only effect, or effect the other way; inactive = flat fitted curve, though single readings scatter. Potency is the fitted concentration of half-maximal effect."}
{"experiment": "qHTS for induction of synthetic lethality in tumor cells producing 2HG: qHTS for the HT-1080-NT fibrosarcoma cell line;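 note: NT is the 2HG producing partner of a matched IDH1 knockdown line; nearly all actives have a fitted effect of over 55% in size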", "settings": "HT-1080-NT fibrosarcoma viability, CellTiter-Glo ATP luminescence, 48 h; series mostly up to 46.1 µM", "in_short": "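HT-1080-NT; 750 cells/well; 5% FBS RPMI; 48 h compound, 37 degrees C; CellTiter-Glo luminescence; curve fitting and curve-class assignment.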"}
{"compound": "Cc1ccnc(SC2CC(=O)N(c3ccccc3)C2=O)n1", "note": "(stereo unspecified)", "Potency": "inactive"}
{"compound": "COc1ccc(Br)cc1/C=N/Nc1ccc(Cl)c(C(=O)O)c1", "Potency": "inactive"}
{"compound": "Cc1cc(NC(=O)CCC(=O)N(c2ccccc2)C(C(=O)NC2CCCC2)c2ccncc2)no1", "note": "(stereo unspecified)", "Potency": "inactive"}
{"compound": "CCCCN1C(=O)C(CC(=O)NC(c2ccccc2)c2ccccc2)CC(C(=O)N2CCOCC2)=C1C", "note": "(stereo unspecified)", "Potency": "inactive"}
{"compound": "O=C(c1cccs1)N1C[C@H](n2cc(C3CC3)nn2)[C@@H](O)C[C@@H]1c1ccccc1", "Potency": "inactive"}
{"compound": "CN(C)CCN1CCN(c2cc(-c3cccc(Cl)c3)nc3ccnn23)CC1", "Potency": "inactive"}
{"compound": "CN1CCN(CCCNC(=O)c2ccc(/C=C3\\Oc4ccccc4N(Cc4ccc(Cl)cc4)C3=O)cc2)CC1", "Potency": "inactive"}
{"compound": "C=CCC[C@H](CCCCC)OC(=O)/C=C/[C@H](O)[C@@H](O)C[C@@H](O)CC=C", "Potency": "inactive"}
{"compound": "COc1ccccc1N1CCN(C(=O)c2cc(=O)c3cc(C)cc(C)c3o2)CC1", "Potency": "0.0206 µM (active)"}
{"compound": "CCc1ccccc1NC(=O)CN1CCN(C(=O)c2cc(C3CC3)nn2-c2ccccc2)CC1", "Potency": "inactive"}
{"compound": "CC(C)(C)C1CCC(=O)N2CCC[C@]2(c2ccccc2)C1", "note": "(stereo partly specified)", "Potency": "inactive"}
{"compound": "COC(=O)[C@@]1(Sc2ccc(C)cc2)CC(=O)N(c2cccc(SC)c2)[C@@H]1c1ccccc1", "Potency": "inactive"}
{"compound": "COc1ccc(-c2ccc(CN3C(C(C)C)C(=O)N(Cc4cn(CC5CCCCC5)nn4)CCS3(=O)=O)cc2)cn1", "note": "(stereo unspecified)", "Potency": "inactive"}
{"compound": "NC(Cc1ccc(F)cc1)c1csc(Nc2nncc3ccccc23)n1", "note": "(stereo unspecified)", "Potency": "23.1 µM (active)"}
{"compound": "O=C1NC[C@H](CCCCN2C[C@H](Cc3ccc(O)cc3)N(CCc3ccccc3)C(=O)C2=O)N(CCc2ccccc2)C1=O", "Potency": "inactive"}
{"compound": "CC(C)(C(=O)NO)c1ccccc1", "Potency": "inactive"}
{"compound": "CCCCC(=O)Nc1ccc(C(=O)Nc2cc(C(F)(F)F)ccc2Cl)cc1", "Potency": "16.4 µM (active)"}
{"compound": "Cc1ccn2c(-c3csc(Nc4ccc(C(=O)O)cc4)n3)c(C)nc2c1", "Potency": "inactive"}
{"compound": "CCOC(=O)c1c(NC(=O)COC(=O)c2ccc(S(=O)(=O)C(F)F)cc2)sc(C(=O)N(C)C)c1C", "Potency": "inactive"}
{"compound": "COc1ccc(CCNC(=O)c2c(C)nn(-c3ccccc3)c2Cl)cc1", "Potency": "inactive"}
{"compound": "CC1(C)OC(=O)C2=C(CC(c3ccccc3)OC2CCc2ccccc2)O1", "note": "(stereo unspecified)", "Potency": "inactive"}
{"compound": "COc1ccc(C(=O)C2CCCN(Cc3ccc4nonc4c3)C2)c(C)c1", "note": "(stereo unspecified)", "Potency": "inactive"}
{"compound": "Cc1cccc(C)c1-n1nnnc1C(CCc1ccccc1)N1CCN(C/C=C/c2ccccc2)CC1", "note": "(stereo unspecified)", "Potency": "inactive"}
{"compound": "CCOC(=O)C(=Cc1ccccc1)C(=O)c1ccccc1", "Potency": "inactive"}
{"compound": "COc1ccc(NC(=S)NCc2cccs2)c(OC)c1", "Potency": "inactive"}
{"compound": "CCCCCC(O)c1cccc(OCc2ccc3ccccc3n2)c1", "note": "(stereo unspecified)", "Potency": "14.6 µM (active)"}
{"compound": "CC1=C(C(=O)N2CCOCC2)CC(CC(=O)NCc2cccc3ccccc23)C(=O)N1CCC1=CCCCC1", "note": "(stereo unspecified)", "Potency": "inactive"}
{"compound": "CCCNC(=O)C1(C)CCN(Cc2csc(-c3ccc(Cl)cc3)n2)C1", "note": "(stereo unspecified)", "Potency": "inactive"}
{"compound": "COC(=O)[C@]12CCCCC=C1N(Cc1ccc3c(c1)OCO3)C(=O)[C@H](CC(=O)NCc1cccs1)C2", "Potency": "inactive"}
{"compound": "COc1ccccc1NC(=O)COC(=O)COc1ccccc1F", "Potency": "inactive"}
{"compound": "COc1ccccc1NC(=O)N(O)C1(C#N)CCCCC1", "Potency": "inactive"}
{"compound": "COc1ccccc1NC(=O)C1=C(C)Nc2nc3ccccc3n2C1c1cccs1", "note": "(stereo unspecified)", "Potency": "7.31 µM (active)"}
{"compound": "Cc1ccc(Cc2c(-c3ccco3)nc3ccc(Cl)cn23)cc1", "Potency": "23.1 µM (active)"}
{"compound": "CC(C)CCNC(=O)c1[nH]c(C(F)(F)F)nc1-c1ccccc1", "Potency": "inactive"}
{"compound": "C=C(C)COc1ccc(-c2ncncc2-c2ccc(OC)cc2)c(O)c1", "Potency": "inactive"}
{"compound": "Cc1cccc(C)c1-n1nnnc1C1(C)CCC(=O)N1CCOc1ccccc1", "note": "(stereo unspecified)", "Potency": "inactive"}
{"compound": "COc1ccc(Nc2cc(Sc3ccc(OC)cc3)ncn2)cc1", "Potency": "inactive"}
{"compound": "Cc1ccc(-c2nn(-c3ccccc3)cc2C(=O)NCCCN2CCCC2=O)cc1", "Potency": "inactive"}
{"compound": "COc1cccc(NC(=O)C2(C)CCN2C(=O)CCC2CCCC2)c1", "note": "(stereo unspecified)", "Potency": "inactive"}
{"compound": "CCCCOC(=O)Nc1nccs1", "Potency": "inactive"}
{"compound": "CC(=O)Nc1ccc(CNc2nc(NCCN(C)C)nc3cc(-c4ccccc4)sc23)cc1", "Potency": "11.6 µM (active)"}
{"compound": "COc1ccc(-c2cc(C(=O)NCCCN3CCOCC3)no2)cc1", "Potency": "inactive"}
{"compound": "CCn1c(=S)[nH]c2sc3c(c2c1=O)CCCCC3", "Potency": "inactive"}
{"compound": "COC(=O)C[C@H]1C=C[C@@H](NS(=O)(=O)c2ccc(C)cc2)[C@@H](CO)O1", "Potency": "inactive"}
{"compound": "CCOc1ccccc1N1CCN(C(=O)COc2ccc3c(C)cc(=O)oc3c2)CC1", "Potency": "inactive"}
{"compound": "COc1cc(OC)c(N2CC(C(=O)Nc3cc(Cl)ccc3N3CCOCC3)CC2=O)cc1Cl", "note": "(stereo unspecified)", "Potency": "5.8 µM (active)"}
{"compound": "COC(=O)c1ccc2nc(C3CCCCC3)c(Cc3cccc(F)c3)n2c1", "Potency": "inactive"}
{"compound": "CCOC(=O)C1=CC[C@@H](c2ccccc2)N(S(=O)(=O)c2ccc(C)cc2)[C@H]1c1cccc(OC)c1", "Potency": "inactive"}
{"compound": "O=C(NC1C2CC3CC(C2)CC1C3)c1ccc(N2CCNCC2)c([N+](=O)[O-])c1", "note": "(stereo unspecified)", "Potency": "inactive"}
{"compound": "O=c1[nH]c2cccnc2n(CCNc2ncc(C(F)(F)F)cc2Cl)c1=O", "Potency": "inactive"}
{"compound": "C=C(C)COc1ccc(-c2n[nH]c(C)c2-c2ccccc2)c(O)c1", "Potency": "20.6 µM (active)"}
{"compound": "Cc1ccc(CNC(=O)CCNC(=O)Cn2ccc3ccccc3c2=O)cc1", "Potency": "inactive"}
{"compound": "CC1(C(=O)NCc2ccccc2)CN(S(C)(=O)=O)CC(=O)N1CC(F)(F)F", "note": "(stereo unspecified)", "Potency": "inactive"}
{"compound": "COc1cccc(NC(=O)COC(=O)CCOc2ccccc2OC)c1", "Potency": "inactive"}
{"compound": "CCCCCCCCCCOC(=O)Cn1c(COc2cccc(OC)c2)[n+](C)c2ccccc21", "Potency": "inactive"}
{"compound": "O=C(O)c1cccc(NC(=O)c2cc(-c3cccc(Cl)c3)nc3ccccc23)c1", "Potency": "inactive"}
{"compound": "N#Cc1c(-c2cccs2)nc(SCC(=O)c2ccc(Br)cc2)[nH]c1=O", "Potency": "inactive"}
{"compound": "Cc1cccc(C(=O)C(O)(c2ccccc2)C2CCCCC2=O)c1", "note": "(stereo unspecified)", "Potency": "inactive"}
{"compound": "O=C(NC1=CC(=O)c2ccccc2C1=O)c1ccccc1", "Potency": "7.31 µM (active)"}
{"compound": "C[C@@H]1CN([C@@H](C)CO)S(=O)(=O)c2ccc(C#Cc3cccc(F)c3)cc2O[C@H]1CN(C)S(=O)(=O)c1cn(C)cn1", "Potency": "inactive"}
{"compound": "O=[N+]([O-])c1ccc(NS(=O)(=O)c2ccccc2)c(Cl)c1", "Potency": "6.51 µM (active)"}
{"compound": "CC(C)Oc1cc(F)ccc1-c1cc(C(=O)Nc2ccc(F)cc2)[nH]n1", "Potency": "inactive"}
{"compound": "Nc1nc(Nc2ccccc2F)nc(NC2CCCCC2)c1[N+](=O)[O-]", "Potency": "16.4 µM (active)"}
{"compound": "C[C@H](CO)N1C[C@H](C)[C@H](CN(C)C(=O)c2ccncc2)OCc2ccccc2-c2c(n(C)c3ccccc23)C1=O", "Potency": "inactive"}
{"compound": "Cc1cccc(NS(=O)(=O)c2ccc(-c3cnc(C4CC4)o3)cc2)c1", "Potency": "5.17 µM (active)"}
{"compound": "CN1C[C@@H](CO)O[C@@H](n2cnc3c(N4CCN(CCO)CC4)ncnc32)C1", "Potency": "inactive"}
{"compound": "COc1ccc(Cn2c(=O)[nH]c3cc(C(=O)N4CCN(C(=O)c5ccco5)CC4)ccc3c2=O)cc1", "Potency": "inactive"}
{"compound": "O=C(Nc1ccc(Cl)cc1)c1csc([C@H]2C[C@H](O)[C@@H](CO)O2)n1", "Potency": "inactive"}
{"compound": "CC(=O)NC(c1cccc(F)c1)c1nc(-c2cccc(F)c2)cs1", "note": "(stereo unspecified)", "Potency": "inactive"}
{"compound": "CCc1ccc(CNC(=O)C2CCN(c3nnc(C)c4c(C)n(-c5ccc(C)cc5)nc34)CC2)cc1", "Potency": "13 µM (active)"}
{"compound": "Cc1ccc(Nc2nc(-c3ccc(O)cc3O)cs2)nc1", "Potency": "1.64 µM (active)"}
{"compound": "O=C(CC(CC(=O)c1ccccc1)c1ccco1)c1ccccc1", "Potency": "inactive"}
{"compound": "Oc1c(Cl)cc(Cl)c(Cl)c1Cc1c(O)c(Cl)cc(Cl)c1Cl", "Potency": "5.8 µM (active)"}
{"compound": "N#CCCN(C(=O)Nc1ccc(Cl)c(Cl)c1)C1CCCCC1", "Potency": "inactive"}
{"compound": "CC1(C(=O)Nc2ccc3c(c2)OCCO3)CSCC(=O)N1CCOc1ccccc1", "note": "(stereo unspecified)", "Potency": "inactive"}
{"compound": "COc1cccc(-c2cc3nc(NCCOc4ccccc4Cl)n(C)c(=O)c3s2)c1", "Potency": "inactive"}
{"compound": "Cc1cc(C)c2c(c1)cc(C)c1nnc(SCC(=O)Nc3cc(C)on3)n12", "Potency": "6.31 µM (active)"}
{"compound": "COC(=O)c1ccc2nc(-c3cccc(Br)c3)c(Cc3ccc(OC)cc3C)n2c1", "Potency": "inactive"}
{"compound": "COc1ccc(-c2c(-c3ccc(OC)cc3O)nc(C)nc2C(F)(F)F)cc1", "Potency": "inactive"}
{"compound": "O=S1(=O)CC(N2CCN(CCO)CC2)CN1Cc1cn(Cc2ccc(Cl)cc2)nn1", "note": "(stereo unspecified)", "Potency": "inactive"}
{"compound": "CCOC(=O)c1c(NC(=S)SC)sc(C(=O)N2CCc3ccccc3C2)c1C", "Potency": "inactive"}
{"compound": "Cc1ccc(S(=O)(=O)N2C[C@H]3C(=O)C[C@@H](c4cccc5ccccc45)N(S(=O)(=O)c4ccc(C)cc4)[C@H]3C[C@H]2c2ccc(Cl)cc2)cc1", "Potency": "inactive"}
{"compound": "CCCC(=O)N1CCC1(C)C(=O)NCc1ccc(SC)cc1", "note": "(stereo unspecified)", "Potency": "inactive"}
{"compound": "COc1ccc(/C=C2\\CCc3ccccc3C2=O)c(OC)c1OC", "Potency": "inactive"}
{"compound": "CCOc1ccccc1NC(=O)Cn1ncc2ccc([N+](=O)[O-])cc21", "Potency": "inactive"}
{"compound": "Cc1cc(Br)cn2c(Cc3ccccc3C(F)(F)F)c(-c3ccc(Cl)cc3)nc12", "Potency": "inactive"}
{"compound": "c1ccc(C(c2ccccc2)N2CCN(Cc3nnnn3C3CCCCC3)CC2)cc1", "Potency": "inactive"}
{"compound": "COC(=O)C[C@@H]1C=C[C@@H](NS(=O)(=O)c2cccc(OC)c2)[C@@H](CO)O1", "Potency": "inactive"}
{"compound": "CCOC(=O)c1cc2cc(OC)ccc2n1C1CCN(C)CC1", "Potency": "inactive"}
{"compound": "O=S1(=O)CC(N2CCSCC2)CN1Cc1cn(Cc2cccc(Cl)c2)nn1", "note": "(stereo unspecified)", "Potency": "inactive"}
{"compound": "CCC(C)N(C(=O)CSc1nnnn1-c1ccccc1OC)C1CCS(=O)(=O)C1", "note": "(stereo unspecified)", "activity, negative = less viability": "-3.07% [at 9.24 µM]"}
{"compound": "COC(=O)N(NC(=O)C(O)(C(C)C)C(C)C)c1ccccc1", "Potency": "inactive"}
{"compound": "CC1CCCC(NC(=O)COC(=O)c2ccccc2C(=O)N(C)C2CCCCC2)C1C", "note": "(stereo unspecified)", "Potency": "inactive"}
{"compound": "c1ccc(Cn2nnc3c(N4CCCCC4)ncnc32)cc1", "Potency": "inactive"}
{"compound": "Cc1ccc([C@H]2N[C@]3(CCCN(Cc4ccccc4)C3=O)[C@H]3C(=O)N(Cc4ccccc4)C(=O)[C@@H]23)cc1", "Potency": "inactive"}
{"compound": "Cc1ccc(-c2nc3c(C)cc(Br)cn3c2Cc2ccccc2)cc1", "Potency": "inactive"}
